Results published in the supplement of paper PMC10849652.
About 8,800 targets were measured; listed, in parts, are those with a hit and a random draw of the rest. About 0.5% of all pairs of compound and target were hits.

Compound: CC1=C2C(=CC=C1)N=C(N(C2=O)C3=CC=CC=C3C)CN4C=NC5=C(N=CN=C54)N
Experiment: log2 fold change, soluble protein after heating vs DMSO (PISA); higher = thermal stabilisation; K562 lysate, 10 uM; active = over 0.2 and 3.5 SD of the protein, either way, in both replicates (recomputed)
Procedure, shortened: (§1)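 Thermal stability, expressed as log-two fold change relative to solvent controls, is given from duplicates. Crude K562 extract in PBS pH 7.4 with 1 mM MgCl2, at 1 mg/mL protein, was treated with 10 μM compound for 30 min and heated in aliquots for 3 min across 48°C-58°C. After pooling, adjustment to 0.5% NP-40 at 4°C and centrifugation at 21,000xg for 90 min, supernatant protein was measured by TMTpro 16plex LC-MS/MS with channel sums equalised.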

Chain of UniProt Q9UBB5 (Q9UBB5 whole entry, looked up): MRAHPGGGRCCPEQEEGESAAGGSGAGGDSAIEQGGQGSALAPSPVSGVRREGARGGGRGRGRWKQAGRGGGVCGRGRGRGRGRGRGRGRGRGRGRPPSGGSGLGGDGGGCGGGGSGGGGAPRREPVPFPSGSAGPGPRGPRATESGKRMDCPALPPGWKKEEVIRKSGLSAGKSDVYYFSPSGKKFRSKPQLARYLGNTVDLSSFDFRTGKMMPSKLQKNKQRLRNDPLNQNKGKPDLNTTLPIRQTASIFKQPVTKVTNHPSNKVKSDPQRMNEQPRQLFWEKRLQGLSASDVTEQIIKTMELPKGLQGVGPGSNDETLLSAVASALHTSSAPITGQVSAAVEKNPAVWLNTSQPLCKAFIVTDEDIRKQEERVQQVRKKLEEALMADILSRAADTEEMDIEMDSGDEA
Chain of UniProt O95777 (O95777 whole entry, looked up): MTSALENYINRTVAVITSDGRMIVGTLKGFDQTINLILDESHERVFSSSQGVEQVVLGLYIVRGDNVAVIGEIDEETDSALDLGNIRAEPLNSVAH
Chain of UniProt Q9NVC6 (Q9NVC6 whole entry, looked up): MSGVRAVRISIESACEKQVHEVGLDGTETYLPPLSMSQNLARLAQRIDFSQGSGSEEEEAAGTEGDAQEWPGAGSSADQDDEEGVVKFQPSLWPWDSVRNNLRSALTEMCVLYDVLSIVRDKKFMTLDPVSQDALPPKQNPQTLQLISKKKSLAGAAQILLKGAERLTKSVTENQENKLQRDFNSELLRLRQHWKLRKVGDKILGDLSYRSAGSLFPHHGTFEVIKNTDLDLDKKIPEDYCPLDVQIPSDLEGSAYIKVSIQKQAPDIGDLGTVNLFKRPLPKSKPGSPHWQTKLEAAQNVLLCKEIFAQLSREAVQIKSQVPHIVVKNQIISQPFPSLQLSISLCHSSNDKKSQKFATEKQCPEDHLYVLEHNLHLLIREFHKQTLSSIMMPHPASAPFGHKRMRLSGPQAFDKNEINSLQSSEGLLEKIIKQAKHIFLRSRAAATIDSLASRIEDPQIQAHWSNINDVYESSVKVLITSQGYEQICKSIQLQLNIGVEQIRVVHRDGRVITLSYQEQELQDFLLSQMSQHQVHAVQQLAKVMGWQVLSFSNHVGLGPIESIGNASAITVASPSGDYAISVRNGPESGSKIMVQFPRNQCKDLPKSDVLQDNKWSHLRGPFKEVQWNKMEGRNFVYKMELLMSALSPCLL
Chain of UniProt Q8N4N3 (Q8N4N3 whole entry, looked up): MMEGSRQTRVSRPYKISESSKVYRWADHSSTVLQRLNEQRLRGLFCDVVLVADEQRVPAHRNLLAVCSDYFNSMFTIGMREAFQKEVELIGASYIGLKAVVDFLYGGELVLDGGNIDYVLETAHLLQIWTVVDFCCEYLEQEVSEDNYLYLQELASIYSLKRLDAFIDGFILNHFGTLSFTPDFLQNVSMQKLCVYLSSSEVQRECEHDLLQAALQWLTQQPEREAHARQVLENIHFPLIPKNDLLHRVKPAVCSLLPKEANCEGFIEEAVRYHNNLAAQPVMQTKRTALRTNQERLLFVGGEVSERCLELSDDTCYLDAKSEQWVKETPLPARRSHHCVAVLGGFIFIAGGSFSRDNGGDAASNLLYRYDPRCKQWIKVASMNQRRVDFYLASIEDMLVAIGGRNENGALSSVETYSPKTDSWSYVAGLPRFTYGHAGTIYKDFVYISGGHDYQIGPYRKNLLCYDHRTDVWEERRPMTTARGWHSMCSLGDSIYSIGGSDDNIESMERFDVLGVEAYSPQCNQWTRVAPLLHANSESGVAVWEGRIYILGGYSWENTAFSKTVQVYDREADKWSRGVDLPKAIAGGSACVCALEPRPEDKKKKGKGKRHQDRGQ
Chain of UniProt Q96EM0 (Q96EM0 whole entry, looked up): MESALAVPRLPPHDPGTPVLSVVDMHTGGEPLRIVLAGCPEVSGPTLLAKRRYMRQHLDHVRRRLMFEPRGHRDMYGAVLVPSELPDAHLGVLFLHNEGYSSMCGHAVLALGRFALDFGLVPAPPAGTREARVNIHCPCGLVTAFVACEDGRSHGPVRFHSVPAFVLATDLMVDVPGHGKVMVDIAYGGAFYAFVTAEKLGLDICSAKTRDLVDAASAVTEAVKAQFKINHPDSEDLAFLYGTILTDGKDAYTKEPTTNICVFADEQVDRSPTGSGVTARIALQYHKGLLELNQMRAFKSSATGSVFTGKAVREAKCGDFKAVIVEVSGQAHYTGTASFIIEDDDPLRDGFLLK
Chain of UniProt Q9H0B6 (Q9H0B6 whole entry, looked up): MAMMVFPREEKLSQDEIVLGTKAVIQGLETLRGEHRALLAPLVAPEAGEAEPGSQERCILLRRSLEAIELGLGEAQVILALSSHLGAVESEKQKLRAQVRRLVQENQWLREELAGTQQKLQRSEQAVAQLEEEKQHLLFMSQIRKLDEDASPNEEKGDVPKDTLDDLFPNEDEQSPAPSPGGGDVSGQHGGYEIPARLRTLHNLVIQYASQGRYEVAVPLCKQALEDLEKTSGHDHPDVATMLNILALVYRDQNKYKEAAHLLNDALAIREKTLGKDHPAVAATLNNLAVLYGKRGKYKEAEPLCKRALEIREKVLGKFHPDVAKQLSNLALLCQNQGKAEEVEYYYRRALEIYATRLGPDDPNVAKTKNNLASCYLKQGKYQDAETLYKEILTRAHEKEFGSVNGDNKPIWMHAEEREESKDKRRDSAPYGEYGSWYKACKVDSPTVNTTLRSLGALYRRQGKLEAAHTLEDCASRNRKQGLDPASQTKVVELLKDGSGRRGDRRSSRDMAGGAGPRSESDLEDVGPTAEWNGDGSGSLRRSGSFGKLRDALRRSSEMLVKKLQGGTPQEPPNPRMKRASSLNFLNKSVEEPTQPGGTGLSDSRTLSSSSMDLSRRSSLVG
Chain of UniProt Q96IZ6 (Q96IZ6 whole entry, looked up): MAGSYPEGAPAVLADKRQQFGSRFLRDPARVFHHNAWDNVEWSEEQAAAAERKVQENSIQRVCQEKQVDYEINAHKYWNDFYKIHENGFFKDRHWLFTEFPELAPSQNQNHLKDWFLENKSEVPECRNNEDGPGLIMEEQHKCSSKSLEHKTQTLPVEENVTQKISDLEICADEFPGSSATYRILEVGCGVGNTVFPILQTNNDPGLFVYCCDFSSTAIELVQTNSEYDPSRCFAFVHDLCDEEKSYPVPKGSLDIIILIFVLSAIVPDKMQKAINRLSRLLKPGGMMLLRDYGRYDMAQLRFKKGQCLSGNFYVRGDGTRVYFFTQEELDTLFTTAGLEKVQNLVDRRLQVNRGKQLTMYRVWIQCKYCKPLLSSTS
Chain of UniProt Q9BPX6 (Q9BPX6 whole entry, looked up): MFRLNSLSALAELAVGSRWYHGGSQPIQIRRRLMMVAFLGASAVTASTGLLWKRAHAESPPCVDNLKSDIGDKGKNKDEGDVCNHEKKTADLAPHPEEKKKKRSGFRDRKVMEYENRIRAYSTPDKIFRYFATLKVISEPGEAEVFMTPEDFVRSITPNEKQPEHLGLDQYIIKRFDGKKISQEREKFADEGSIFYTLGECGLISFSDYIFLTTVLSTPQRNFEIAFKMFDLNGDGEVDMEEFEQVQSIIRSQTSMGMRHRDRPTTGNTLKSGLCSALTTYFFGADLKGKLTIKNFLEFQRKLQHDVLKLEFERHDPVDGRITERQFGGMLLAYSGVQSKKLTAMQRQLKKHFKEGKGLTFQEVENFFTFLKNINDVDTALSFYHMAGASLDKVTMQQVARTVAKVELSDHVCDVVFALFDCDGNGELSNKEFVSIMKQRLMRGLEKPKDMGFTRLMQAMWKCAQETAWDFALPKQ
Chain of UniProt Q8IYU8 (Q8IYU8 whole entry, looked up): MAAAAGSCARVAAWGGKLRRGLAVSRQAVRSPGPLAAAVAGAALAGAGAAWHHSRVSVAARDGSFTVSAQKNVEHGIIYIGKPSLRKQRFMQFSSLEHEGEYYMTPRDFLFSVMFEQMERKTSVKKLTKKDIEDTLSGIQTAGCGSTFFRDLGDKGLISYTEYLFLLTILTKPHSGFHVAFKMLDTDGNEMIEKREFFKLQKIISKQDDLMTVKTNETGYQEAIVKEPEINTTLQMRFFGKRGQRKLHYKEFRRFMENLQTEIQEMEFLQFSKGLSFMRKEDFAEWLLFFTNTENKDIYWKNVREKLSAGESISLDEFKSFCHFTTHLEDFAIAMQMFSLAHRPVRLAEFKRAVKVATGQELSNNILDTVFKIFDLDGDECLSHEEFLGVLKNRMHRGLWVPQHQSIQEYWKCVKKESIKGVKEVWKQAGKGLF
Chain of UniProt Q6ZWT7 (Q6ZWT7 whole entry, looked up): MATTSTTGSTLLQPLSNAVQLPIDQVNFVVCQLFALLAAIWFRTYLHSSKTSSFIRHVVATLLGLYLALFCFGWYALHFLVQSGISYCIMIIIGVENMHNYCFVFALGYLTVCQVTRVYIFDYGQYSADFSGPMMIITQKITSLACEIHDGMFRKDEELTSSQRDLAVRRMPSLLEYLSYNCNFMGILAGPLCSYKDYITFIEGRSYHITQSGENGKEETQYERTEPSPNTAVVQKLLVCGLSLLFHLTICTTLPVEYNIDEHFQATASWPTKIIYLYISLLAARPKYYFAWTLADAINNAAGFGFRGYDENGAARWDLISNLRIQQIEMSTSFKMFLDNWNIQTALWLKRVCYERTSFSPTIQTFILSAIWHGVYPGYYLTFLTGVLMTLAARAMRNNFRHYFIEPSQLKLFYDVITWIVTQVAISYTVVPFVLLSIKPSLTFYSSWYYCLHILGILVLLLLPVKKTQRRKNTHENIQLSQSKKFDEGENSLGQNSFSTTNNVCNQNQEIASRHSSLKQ
Chain of UniProt Q9BVC4 (Q9BVC4 whole entry, looked up): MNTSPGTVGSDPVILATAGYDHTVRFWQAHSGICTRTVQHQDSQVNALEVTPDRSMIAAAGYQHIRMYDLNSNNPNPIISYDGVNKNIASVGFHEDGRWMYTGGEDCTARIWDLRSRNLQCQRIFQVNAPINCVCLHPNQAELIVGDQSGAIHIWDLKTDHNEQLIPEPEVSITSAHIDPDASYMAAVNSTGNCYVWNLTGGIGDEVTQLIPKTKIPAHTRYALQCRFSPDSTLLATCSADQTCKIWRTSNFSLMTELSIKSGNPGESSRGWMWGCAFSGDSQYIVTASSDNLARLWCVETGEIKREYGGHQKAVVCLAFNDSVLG

Row | Target | log2 fold change
1 | MBOAT2 (UniProt Q6ZWT7) | 0.121 (inactive)
2 | KIFC1 (UniProt Q9BW19) | 0.122 (inactive)
3 | LSM8 (UniProt O95777) | 0.017 (inactive)
4 | MAP4 (UniProt P27816) | -0.012 (inactive)
5 | MPZL1 (UniProt O95297) | -0.068 (inactive)
6 | MAP2K4 isoform 2 (UniProt P45985) | -0.065 (inactive)
7 | MLLT11 (UniProt Q13015) | 0.109 (inactive)
8 | KPNA4 (UniProt O00629) | 0.044 (inactive)
9 | MBD2 (UniProt Q9UBB5) | -0.028 (inactive)
10 | MANEA (UniProt Q5SRI9) | 0.044 (inactive)
11 | MAP2K3 isoform 3 (UniProt P46734) | -0.024 (inactive)
12 | KLC2 (UniProt Q9H0B6) | 0.029 (inactive)
13 | MAP7D3 (UniProt Q8IWC1) | -0.091 (inactive)
14 | MGST1 (UniProt P10620) | 0 (inactive)
15 | MLST8 (UniProt Q9BVC4) | -0.051 (inactive)
16 | KIF4A (UniProt O95239) | 0.035 (inactive)
17 | MICU2 (UniProt Q8IYU8) | 0.049 (inactive)
18 | LRCH3 (UniProt Q96II8) | 0.025 (inactive)
19 | KIF26A (UniProt Q9ULI4) | 0.053 (inactive)
20 | MGAT5 (UniProt Q09328) | -0.171 (inactive)

Row | Target | log2 fold change
21 | MPI (UniProt P34949) | 0.033 (inactive)
22 | METTL2A (UniProt Q96IZ6) | 0.046 (inactive)
23 | KMT2A isoform 3 (UniProt Q03164) | -0.009 (inactive)
24 | LYSMD3 (UniProt Q7Z3D4) | 0.062 (inactive)
25 | L3HYPDH (UniProt Q96EM0) | 0.003 (inactive)
26 | LIMK1 (UniProt P53667) | -0.07 (inactive)
27 | MED17 (UniProt Q9NVC6) | 0.016 (inactive)
28 | MAD2L1BP isoform 3 (UniProt Q15013) | -0.013 (inactive)
29 | MRPL12 (UniProt P52815) | -0.022 (inactive)
30 | MAP2K7 isoform 4 (UniProt O14733) | -0.038 (inactive)
31 | LUC7L (UniProt Q9NQ29) | 0.006 (inactive)
32 | MAPKAPK2 (UniProt P49137) | -0.053 (inactive)
33 | MRPL19 (UniProt P49406) | 0.011 (inactive)
34 | MICU1 isoform 3 (UniProt Q9BPX6) | -0.035 (inactive)
35 | MAT2B (UniProt Q9NZL9) | -0.044 (inactive)
36 | KPNA2 (UniProt P52292) | 0.035 (inactive)
37 | KIF11 (UniProt P52732) | 0.006 (inactive)
38 | KLHL36 (UniProt Q8N4N3) | -0.018 (inactive)
39 | MRPL46 (UniProt Q9H2W6) | 0.021 (inactive)

Compound: Cc1sc2c(c1C)C(c1ccc(Cl)cc1)=N[C@@H](CC(=O)OC(C)(C)C)c1nnc(C)n1-2
Experiment: as above
Procedure, shortened: as §1

Row | Target | log2 fold change
40 | MBOAT2 (UniProt Q6ZWT7) | -0.022 (inactive)
41 | KIFC1 (UniProt Q9BW19) | 0.021 (inactive)
42 | LSM8 (UniProt O95777) | -0.004 (inactive)
43 | MAP4 (UniProt P27816) | -0.027 (inactive)
44 | MPZL1 (UniProt O95297) | -0.042 (inactive)
45 | MAP2K4 isoform 2 (UniProt P45985) | -0.013 (inactive)
46 | MLLT11 (UniProt Q13015) | -0.037 (inactive)
47 | KPNA4 (UniProt O00629) | 0.011 (inactive)
48 | MBD2 (UniProt Q9UBB5) | 0.065 (inactive)
49 | MANEA (UniProt Q5SRI9) | 0.029 (inactive)
50 | MAP2K3 isoform 3 (UniProt P46734) | 0.043 (inactive)
51 | KLC2 (UniProt Q9H0B6) | 0.003 (inactive)
52 | MAP7D3 (UniProt Q8IWC1) | 0.015 (inactive)
53 | MGST1 (UniProt P10620) | -0.056 (inactive)
54 | MLST8 (UniProt Q9BVC4) | 0.001 (inactive)
55 | KIF4A (UniProt O95239) | 0.06 (inactive)
56 | MICU2 (UniProt Q8IYU8) | -0.072 (inactive)
57 | LRCH3 (UniProt Q96II8) | -0.014 (inactive)
58 | KIF26A (UniProt Q9ULI4) | 0.09 (inactive)
59 | MGAT5 (UniProt Q09328) | 0.017 (inactive)

Row | Target | log2 fold change
60 | MPI (UniProt P34949) | -0.023 (inactive)
61 | METTL2A (UniProt Q96IZ6) | 0 (inactive)
62 | KMT2A isoform 3 (UniProt Q03164) | -0.025 (inactive)
63 | LYSMD3 (UniProt Q7Z3D4) | -0.096 (inactive)
64 | L3HYPDH (UniProt Q96EM0) | -0.014 (inactive)
65 | LIMK1 (UniProt P53667) | -0.024 (inactive)
66 | MED17 (UniProt Q9NVC6) | 0.021 (inactive)
67 | MAD2L1BP isoform 3 (UniProt Q15013) | -0.01 (inactive)
68 | MRPL12 (UniProt P52815) | 0.027 (inactive)
69 | MAP2K7 isoform 4 (UniProt O14733) | 0.066 (inactive)
70 | LUC7L (UniProt Q9NQ29) | 0.003 (inactive)
71 | MAPKAPK2 (UniProt P49137) | 0.004 (inactive)
72 | MRPL19 (UniProt P49406) | -0.065 (inactive)
73 | MICU1 isoform 3 (UniProt Q9BPX6) | -0.043 (inactive)
74 | MAT2B (UniProt Q9NZL9) | -0.003 (inactive)
75 | KPNA2 (UniProt P52292) | 0.003 (inactive)
76 | KIF11 (UniProt P52732) | -0.002 (inactive)
77 | KLHL36 (UniProt Q8N4N3) | -0.011 (inactive)
78 | MRPL46 (UniProt Q9H2W6) | 0.026 (inactive)
